{
  "source": "paper PMC7862700",
  "about": "“An all-to-all approach to the identification of sequence-specific readers for epigenetic DNA modifications on cytosine”",
  "data": [
    {"target": "T1, ELK1 (Homo sapiens, UniProt P19419 1-428)", "T1 sequence": "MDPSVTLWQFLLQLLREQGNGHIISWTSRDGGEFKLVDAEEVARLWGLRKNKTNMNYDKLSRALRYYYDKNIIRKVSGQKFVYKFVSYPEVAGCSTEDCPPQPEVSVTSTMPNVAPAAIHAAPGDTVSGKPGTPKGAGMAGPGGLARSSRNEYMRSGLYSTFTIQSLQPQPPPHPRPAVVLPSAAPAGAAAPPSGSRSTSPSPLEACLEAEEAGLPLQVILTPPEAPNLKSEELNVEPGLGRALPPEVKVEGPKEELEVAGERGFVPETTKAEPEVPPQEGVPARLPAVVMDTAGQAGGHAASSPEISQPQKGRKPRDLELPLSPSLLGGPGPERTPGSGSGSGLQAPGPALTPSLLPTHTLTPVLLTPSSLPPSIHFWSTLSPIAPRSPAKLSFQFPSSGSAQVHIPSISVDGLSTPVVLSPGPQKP", "test": "DAPPL (digital affinity profiling via proximity ligation, sequencing); 10 mM Tris-HCl pH 7.5, 50 mM NaCl, 1 mM DTT, 4% glycerol, room temperature, 30 min; GST-TFs on glutathione beads, 16-mer random dsDNA library, 0.1% formaldehyde crosslink after washing; high values mean tight binding", "details": "protein: recombinant; tags: N-terminal GST; dsDNA, one strand shown", "in_short": "(§1)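 After expression in yeast as GST fusions, human transcription factors were bound to glutathione beads, DNA-barcoded and mixed with a tag-only sample. The pools were incubated with 200 nmole of a 16-mer random double-stranded DNA library in Tris/NaCl/DTT/glycerol buffer (30 min, room temperature), washed and crosslinked with 0.1% formaldehyde. Proximity ligation with BsaI/T4 ligase ran for 1 h at 37 °C, before PCR amplification and sequencing on an Illumina NextSeq500. Binding signal is a hexamer's read frequency for a factor divided by its frequency for the tag-only sample.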", "values": [
      {"sequence": "GTGCTC", "binding signal": "1.18 fold enrichment (6-mer frequency, TF over GST control)"},
      {"sequence": "CTTGAA", "binding signal": "1.24 fold enrichment (6-mer frequency, TF over GST control)"},
      {"sequence": "GATTTG", "binding signal": "1.16 fold enrichment (6-mer frequency, TF over GST control)"},
      {"sequence": "GCGTTC", "binding signal": "1.06 fold enrichment (6-mer frequency, TF over GST control)"},
      {"sequence": "TCTGTG", "binding signal": "1.14 fold enrichment (6-mer frequency, TF over GST control)"},
      {"sequence": "GAAGTA", "binding signal": "2.23 fold enrichment (6-mer frequency, TF over GST control)"},
      {"sequence": "TACGGA", "binding signal": "1.25 fold enrichment (6-mer frequency, TF over GST control)"},
      {"sequence": "ACACAC", "binding signal": "1.13 fold enrichment (6-mer frequency, TF over GST control)"},
      {"sequence": "GCTGAA", "binding signal": "1.09 fold enrichment (6-mer frequency, TF over GST control)"},
      {"sequence": "TCACAA", "binding signal": "1.14 fold enrichment (6-mer frequency, TF over GST control)"},
      {"sequence": "GCGCCT", "binding signal": "1.19 fold enrichment (6-mer frequency, TF over GST control)"},
      {"sequence": "CTGGAC", "binding signal": "1.07 fold enrichment (6-mer frequency, TF over GST control)"},
      {"sequence": "GTATAC", "binding signal": "1.3 fold enrichment (6-mer frequency, TF over GST control)"},
      {"sequence": "TATTTC", "binding signal": "2.09 fold enrichment (6-mer frequency, TF over GST control)"},
      {"sequence": "CCGAAA", "binding signal": "1.23 fold enrichment (6-mer frequency, TF over GST control)"},
      {"sequence": "ACCTTG", "binding signal": "1.37 fold enrichment (6-mer frequency, TF over GST control)"},
      {"sequence": "CAACAC", "binding signal": "1.23 fold enrichment (6-mer frequency, TF over GST control)"},
      {"sequence": "GTATAA", "binding signal": "1.21 fold enrichment (6-mer frequency, TF over GST control)"},
      {"sequence": "TCGATG", "binding signal": "1.14 fold enrichment (6-mer frequency, TF over GST control)"},
      {"sequence": "GGCCTA", "binding signal": "1.22 fold enrichment (6-mer frequency, TF over GST control)"},
      {"sequence": "AAGCAC", "binding signal": "1.14 fold enrichment (6-mer frequency, TF over GST control)"},
      {"sequence": "CGATCG", "binding signal": "1.12 fold enrichment (6-mer frequency, TF over GST control)"},
      {"sequence": "ACTCGC", "binding signal": "1.14 fold enrichment (6-mer frequency, TF over GST control)"},
      {"sequence": "CTGTCC", "binding signal": "1.22 fold enrichment (6-mer frequency, TF over GST control)"},
      {"sequence": "TTAGCG", "binding signal": "1.04 fold enrichment (6-mer frequency, TF over GST control)"},
      {"sequence": "TAATGA", "binding signal": "1.21 fold enrichment (6-mer frequency, TF over GST control)"},
      {"sequence": "GGTAAT", "binding signal": "1.1 fold enrichment (6-mer frequency, TF over GST control)"},
      {"sequence": "TATCGC", "binding signal": "1.16 fold enrichment (6-mer frequency, TF over GST control)"},
      {"sequence": "TGCGCA", "binding signal": "1.07 fold enrichment (6-mer frequency, TF over GST control)"},
      {"sequence": "CCGGGT", "binding signal": "1.06 fold enrichment (6-mer frequency, TF over GST control)"},
      {"sequence": "TCTATG", "binding signal": "1.2 fold enrichment (6-mer frequency, TF over GST control)"},
      {"sequence": "ATTGCT", "binding signal": "1.19 fold enrichment (6-mer frequency, TF over GST control)"},
      {"sequence": "ATGTGC", "binding signal": "1.1 fold enrichment (6-mer frequency, TF over GST control)"},
      {"sequence": "TTTCCT", "binding signal": "2.32 fold enrichment (6-mer frequency, TF over GST control)"},
      {"sequence": "GCTCTG", "binding signal": "1.26 fold enrichment (6-mer frequency, TF over GST control)"},
      {"sequence": "ATAGCT", "binding signal": "1.08 fold enrichment (6-mer frequency, TF over GST control)"},
      {"sequence": "CCCTGT", "binding signal": "1.02 fold enrichment (6-mer frequency, TF over GST control)"},
      {"sequence": "AATCAG", "binding signal": "1.05 fold enrichment (6-mer frequency, TF over GST control)"},
      {"sequence": "CGAAGC", "binding signal": "1.36 fold enrichment (6-mer frequency, TF over GST control)"},
      {"sequence": "CCGCGT", "binding signal": "1.11 fold enrichment (6-mer frequency, TF over GST control)"}
    ]},
    {"target": "T2, GABPA (Homo sapiens, UniProt Q06546 1-454)", "T2 sequence": "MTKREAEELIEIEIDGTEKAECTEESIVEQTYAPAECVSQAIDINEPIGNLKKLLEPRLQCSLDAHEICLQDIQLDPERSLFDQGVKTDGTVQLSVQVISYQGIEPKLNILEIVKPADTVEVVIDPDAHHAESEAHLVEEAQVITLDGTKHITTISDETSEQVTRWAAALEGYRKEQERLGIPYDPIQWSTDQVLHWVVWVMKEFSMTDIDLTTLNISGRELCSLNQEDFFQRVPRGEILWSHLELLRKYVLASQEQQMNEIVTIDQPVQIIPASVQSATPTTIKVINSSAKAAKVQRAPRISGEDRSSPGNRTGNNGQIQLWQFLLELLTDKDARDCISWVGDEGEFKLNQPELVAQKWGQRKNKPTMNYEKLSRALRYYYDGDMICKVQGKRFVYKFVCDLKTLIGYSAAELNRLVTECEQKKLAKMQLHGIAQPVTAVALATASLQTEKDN", "test": "DAPPL (digital affinity profiling via proximity ligation, sequencing); 10 mM Tris-HCl pH 7.5, 50 mM NaCl, 1 mM DTT, 4% glycerol, room temperature, 30 min; GST-TFs on glutathione beads, 16-mer random dsDNA library, 0.1% formaldehyde crosslink after washing; high values mean tight binding", "details": "protein: recombinant; tags: N-terminal GST; dsDNA, one strand shown", "in_short": "as §1", "values": [
      {"sequence": "GTGCTC", "binding signal": "1.25 fold enrichment (6-mer frequency, TF over GST control)"},
      {"sequence": "CTTGAA", "binding signal": "1.09 fold enrichment (6-mer frequency, TF over GST control)"},
      {"sequence": "GATTTG", "binding signal": "1.22 fold enrichment (6-mer frequency, TF over GST control)"},
      {"sequence": "GCGTTC", "binding signal": "1.08 fold enrichment (6-mer frequency, TF over GST control)"},
      {"sequence": "TCTGTG", "binding signal": "1.18 fold enrichment (6-mer frequency, TF over GST control)"},
      {"sequence": "GAAGTA", "binding signal": "1.68 fold enrichment (6-mer frequency, TF over GST control)"},
      {"sequence": "TACGGA", "binding signal": "1.21 fold enrichment (6-mer frequency, TF over GST control)"},
      {"sequence": "ACACAC", "binding signal": "1.21 fold enrichment (6-mer frequency, TF over GST control)"},
      {"sequence": "GCTGAA", "binding signal": "1.14 fold enrichment (6-mer frequency, TF over GST control)"},
      {"sequence": "TCACAA", "binding signal": "1.21 fold enrichment (6-mer frequency, TF over GST control)"},
      {"sequence": "GCGCCT", "binding signal": "1.11 fold enrichment (6-mer frequency, TF over GST control)"},
      {"sequence": "CTGGAC", "binding signal": "1.17 fold enrichment (6-mer frequency, TF over GST control)"},
      {"sequence": "GTATAC", "binding signal": "1.32 fold enrichment (6-mer frequency, TF over GST control)"},
      {"sequence": "TATTTC", "binding signal": "2.06 fold enrichment (6-mer frequency, TF over GST control)"},
      {"sequence": "CCGAAA", "binding signal": "1.33 fold enrichment (6-mer frequency, TF over GST control)"},
      {"sequence": "ACCTTG", "binding signal": "1.24 fold enrichment (6-mer frequency, TF over GST control)"},
      {"sequence": "CAACAC", "binding signal": "1.19 fold enrichment (6-mer frequency, TF over GST control)"},
      {"sequence": "GTATAA", "binding signal": "1.06 fold enrichment (6-mer frequency, TF over GST control)"},
      {"sequence": "TCGATG", "binding signal": "1.12 fold enrichment (6-mer frequency, TF over GST control)"},
      {"sequence": "GGCCTA", "binding signal": "1.31 fold enrichment (6-mer frequency, TF over GST control)"}
    ]}
  ]
}
